Experimental findings from ChEMBL document CHEMBL3988442, “University of Dundee, Small-Polar-MMV Screening Library” (2021) are described below.

For the first test, the target named is T1, Tyrosyl-tRNA synthetase, putative (Trypanosoma cruzi (strain CL Brener)) (UniProt Q4DSP6).
T1 sequence (whole entry): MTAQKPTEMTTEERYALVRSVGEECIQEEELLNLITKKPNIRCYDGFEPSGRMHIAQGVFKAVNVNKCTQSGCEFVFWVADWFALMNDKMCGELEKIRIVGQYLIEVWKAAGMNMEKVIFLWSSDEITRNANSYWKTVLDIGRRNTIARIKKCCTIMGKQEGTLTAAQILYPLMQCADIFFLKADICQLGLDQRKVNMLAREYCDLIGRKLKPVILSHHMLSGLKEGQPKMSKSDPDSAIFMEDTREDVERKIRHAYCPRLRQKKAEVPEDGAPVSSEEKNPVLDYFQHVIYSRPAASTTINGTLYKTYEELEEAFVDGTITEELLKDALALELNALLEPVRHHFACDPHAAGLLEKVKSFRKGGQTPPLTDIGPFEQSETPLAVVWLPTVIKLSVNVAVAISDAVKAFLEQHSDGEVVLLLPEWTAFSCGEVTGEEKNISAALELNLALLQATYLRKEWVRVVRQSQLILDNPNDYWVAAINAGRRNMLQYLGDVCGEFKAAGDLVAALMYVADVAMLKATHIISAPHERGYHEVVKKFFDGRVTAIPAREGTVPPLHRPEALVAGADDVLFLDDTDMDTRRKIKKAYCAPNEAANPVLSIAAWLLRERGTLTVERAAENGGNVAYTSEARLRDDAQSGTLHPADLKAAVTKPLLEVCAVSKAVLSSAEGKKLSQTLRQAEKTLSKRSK
Nature of the test: Trypanosoma cruzi tyrosyl tRNA synthetase (TcYRS) _High Tyrosine SOP. The class given is functional. Details: scale not given: in the data most compounds retested in dose-response had high values. The settings on record: 30 µM.
With `CN(Cc1ccsc1)C(=O)c1cccc(S(=O)(=O)NC(C)(C)C)c1`, the Percent Effect worked out at 6.8%.
On the same count and under the same terms, to `Clc1snnc1CN1CCCCC1Cn1cncn1` (stereo not given) belongs 12.3%.
On the same count and under the same terms, with `O=C(CC1CC1)N1CCC2(CC1)CN(c1ncccn1)CCO2` the figure was -5.32%; with `CC(C)c1noc(CCC(=O)NC(C)c2nnc3n2CCCCC3)n1` (stereo not given), -9.68%; with `CC1c2ncc(COc3cccnc3)n2CCN1C(=O)Cc1ccco1` (stereo not given), 2.12%.
On the same count and under the same terms, to `COc1cccc(CN(C)S(=O)(=O)N2CCOCC2)c1` belongs 5.32%; to `Cc1ccc(S(=O)(=O)NC2CNC(=O)C2)cc1C` (stereo not given), 7.53%; to `COCC(O)CN(C)C(=O)NC1CCN(Cc2ccccn2)CC1` (stereo not given), 5.83%.
For `O=C(NCc1ccco1)[C@H]1C[C@H]2OCC[C@H]2N(S(=O)(=O)C2CC2)C1`, the Percent Effect is -1.04%.
On the same count and under the same terms, to `Cc1ncsc1CN1C[C@@H](OCC2CC2)[C@H]2OCCC[C@H]21` belongs 5.38%.
Still for that read-out and setting: with `COc1ccc(C2Nc3ccccc3C3=NCCCN32)cc1OC` (stereo not given) the figure was 0%; with `O=C(NC[C@]12COC[C@H]1CN(Cc1nccs1)C2)N1CCCC1`, 2.12%.
Turning to `CC(C)c1cc(NC(=O)c2ccc(NC3CC3)nc2)[nH]n1`, the Percent Effect stood at 7.77%.
Same read-out and setting: to `O=C(c1cnc(C2CC2)s1)N1CCCC(n2cccn2)C1` (stereo not given) belongs 6.4%; to `O=C1N(c2ccc(Br)cc2)Cc2nc(=O)[nH]n21`, 5.29%; to `COc1ccc(C(=O)N(Cc2cnn(C)c2)C(C)C)cc1Br`, 2.46%.
As for `CCCc1cc(C(=O)N(C)Cc2cccc3ncccc23)n(C)n1`, the Percent Effect stood at 7.53%.
As for `Cc1nc(CN2C[C@@H]3CN(C(=O)C4CC4)C[C@@H]3C2=O)cs1`, the Percent Effect amounted to 1.08%.
For `Cc1ccc(NC(=O)NCCCc2n[nH]c(N)c2C#N)cc1`, the Percent Effect is 5.42%.
With `CS(=O)(=O)NCC(=O)NC1CCc2nccn2C1` (stereo not given), the Percent Effect was 4.92%.
On to `CCCN(CC(=O)NC)C(=O)c1ccc(-c2ccsc2)nc1C`, for which the Percent Effect was found to be 7.37%.
On the same count and under the same terms, with `Cc1ccc(C(=O)N2CCc3c(CNS(C)(=O)=O)cncc3C2)o1` the figure was 3.12%; with `Cc1cnn(CCC(=O)N2CCOC(c3nc(C(C)(C)C)n[nH]3)C2)c1` (stereo not given), -1.05%.
As to `COc1cc(C)nc(N2CCN(C(=O)c3ccccc3C)CC2)n1`, the Percent Effect was found to be 5.42%.
The same measure, in the same setting: with `COCC1CC2(CCN(C(=O)c3cccn3C)CC2)CN1C(C)C` (stereo not given) the figure was 7.92%.
Same read-out and setting: with `Cc1cc(C(=O)N2C[C@@H]3COC[C@]3(c3nnc(C4CC4)o3)C2)on1` the figure was -5.21%; with `CCOc1nnc(CN2CCC(N(C)Cc3noc(C)n3)C2)s1` (stereo not given), 7.39%.
Still for that read-out and setting: to `Cc1cnc(CN(C)C2CCN(CC(=O)Nc3c(C)n[nH]c3C)C2)o1` (stereo not given) belongs 5.42%; to `CNC(=O)C1CCN(C(=O)CCn2cccn2)CC1`, -0.99%.
For the compound `COCCNC(=O)[C@@H]1CC[C@@H]2[C@@H](CCN2Cc2cnn(C)c2)O1`, the Percent Effect was found to be 3.12%.
The same measure, in the same setting: with `Cc1cc(C)n(CC2CCCN2C(=O)CCCc2ccccn2)n1` (stereo not given) the figure was 1.47%; with `Cc1nccc(-c2cccc(NCC(=O)N3CCNC3=O)c2)n1`, 10.3%.
On the same count and under the same terms, to `O=C(c1cnco1)N1CCCC(Cc2cccc3ncccc23)C1` (stereo not given) belongs 1.07%; to `O=C(NCC(=O)N1CCCCC1)c1ccc(Cl)cc1I`, 2.65%; to `Cc1cncc(C2CCCN(C(=O)c3scnc3C)C2)n1` (stereo not given), 3.23%.
As for `COC1CCN(C(=O)Cc2csc(-c3ncccn3)n2)CC1`, the Percent Effect was found to be 2.45%.
Still for that read-out and setting: to `CC(C)Cc1noc(CN2CCOC(Cn3cncn3)C2)n1` (stereo not given) belongs 0%.
As to `Cc1nc(C)n(C2CCCN(C(=O)c3ccccc3C)C2)n1` (stereo not given), the Percent Effect is 7.62%.
The same measure, in the same setting: with `CCCc1ncc(C(=O)N2CCOC(c3nc(C)n[nH]3)C2)s1` (stereo not given) the figure was 1.04%; with `Cc1ccsc1[C@@H]1CCN(C(=O)c2cc3ccccc3[nH]2)C[C@H]1O`, -3.16%.

The next test addresses T1, Tyrosyl-tRNA synthetase, putative (Trypanosoma cruzi (strain CL Brener)). Nature of the test: Trypanosoma cruzi tyrosyl tRNA synthetase (TcYRS) SOP. The class given is functional. More on the design: scale not given: direction of the effect not stated beside the values. The settings on record: 30 µM.
As for `CN(Cc1ccsc1)C(=O)c1cccc(S(=O)(=O)NC(C)(C)C)c1`, the Percent Effect stood at 12.2%.
Still for that read-out and setting: to `Clc1snnc1CN1CCCCC1Cn1cncn1` (stereo not given) belongs 24.1%; to `O=C(CC1CC1)N1CCC2(CC1)CN(c1ncccn1)CCO2`, -1.28%.
Still for that read-out and setting: to `CC(C)c1noc(CCC(=O)NC(C)c2nnc3n2CCCCC3)n1` (stereo not given) belongs 1.24%; to `CC1c2ncc(COc3cccnc3)n2CCN1C(=O)Cc1ccco1` (stereo not given), 7.69%.
Same read-out and setting: with `COc1cccc(CN(C)S(=O)(=O)N2CCOCC2)c1` the figure was 18.2%.
Turning to `Cc1ccc(S(=O)(=O)NC2CNC(=O)C2)cc1C` (stereo not given), the Percent Effect turned out to be 12.5%.
Same read-out and setting: with `COCC(O)CN(C)C(=O)NC1CCN(Cc2ccccn2)CC1` (stereo not given) the figure was 24.4%; with `O=C(NCc1ccco1)[C@H]1C[C@H]2OCC[C@H]2N(S(=O)(=O)C2CC2)C1`, 15%.
On the same count and under the same terms, to `Cc1ncsc1CN1C[C@@H](OCC2CC2)[C@H]2OCCC[C@H]21` belongs 16.1%.
In the case of `COc1ccc(C2Nc3ccccc3C3=NCCCN32)cc1OC` (stereo not given), the Percent Effect was determined as 1.28%.
Still for that read-out and setting: with `O=C(NC[C@]12COC[C@H]1CN(Cc1nccs1)C2)N1CCCC1` the figure was 5.13%; with `CC(C)c1cc(NC(=O)c2ccc(NC3CC3)nc2)[nH]n1`, 24.4%.
In the case of `O=C(c1cnc(C2CC2)s1)N1CCCC(n2cccn2)C1` (stereo not given), the Percent Effect was 11.1%.
As to `O=C1N(c2ccc(Br)cc2)Cc2nc(=O)[nH]n21`, the Percent Effect is 15.4%.
Still for that read-out and setting: with `COc1ccc(C(=O)N(Cc2cnn(C)c2)C(C)C)cc1Br` the figure was 11.1%; with `CCCc1cc(C(=O)N(C)Cc2cccc3ncccc23)n(C)n1`, 18.5%.
Same read-out and setting: with `Cc1nc(CN2C[C@@H]3CN(C(=O)C4CC4)C[C@@H]3C2=O)cs1` the figure was 10.3%; with `Cc1ccc(NC(=O)NCCCc2n[nH]c(N)c2C#N)cc1`, 11.4%; with `CS(=O)(=O)NCC(=O)NC1CCc2nccn2C1` (stereo not given), 8.64%.
Consider `CCCN(CC(=O)NC)C(=O)c1ccc(-c2ccsc2)nc1C`, for which the Percent Effect worked out at 17.9%.
On the same count and under the same terms, with `Cc1ccc(C(=O)N2CCc3c(CNS(C)(=O)=O)cncc3C2)o1` the figure was 5%; with `Cc1cnn(CCC(=O)N2CCOC(c3nc(C(C)(C)C)n[nH]3)C2)c1` (stereo not given), -10.3%.
Still for that read-out and setting: to `COc1cc(C)nc(N2CCN(C(=O)c3ccccc3C)CC2)n1` belongs 18.5%.
Same read-out and setting: to `COCC1CC2(CCN(C(=O)c3cccn3C)CC2)CN1C(C)C` (stereo not given) belongs 3.66%; to `Cc1cc(C(=O)N2C[C@@H]3COC[C@]3(c3nnc(C4CC4)o3)C2)on1`, 5%.
Consider `CCOc1nnc(CN2CCC(N(C)Cc3noc(C)n3)C2)s1` (stereo not given), for which the Percent Effect is 6.17%.
Consider `Cc1cnc(CN(C)C2CCN(CC(=O)Nc3c(C)n[nH]c3C)C2)o1` (stereo not given), for which the Percent Effect was found to be 8.86%.
The same measure, in the same setting: with `CNC(=O)C1CCN(C(=O)CCn2cccn2)CC1` the figure was -1.22%.
The same measure, in the same setting: with `COCCNC(=O)[C@@H]1CC[C@@H]2[C@@H](CCN2Cc2cnn(C)c2)O1` the figure was 10%; with `Cc1cc(C)n(CC2CCCN2C(=O)CCCc2ccccn2)n1` (stereo not given), 4.88%; with `Cc1nccc(-c2cccc(NCC(=O)N3CCNC3=O)c2)n1`, 28.4%.
As to `O=C(c1cnco1)N1CCCC(Cc2cccc3ncccc23)C1` (stereo not given), the Percent Effect was determined as 9.09%.
On the same count and under the same terms, to `O=C(NCC(=O)N1CCCCC1)c1ccc(Cl)cc1I` belongs 12.2%; to `Cc1cncc(C2CCCN(C(=O)c3scnc3C)C2)n1` (stereo not given), 11.7%; to `COC1CCN(C(=O)Cc2csc(-c3ncccn3)n2)CC1`, 17.1%.
The same measure, in the same setting: to `CC(C)Cc1noc(CN2CCOC(Cn3cncn3)C2)n1` (stereo not given) belongs 13.4%.
Still for that read-out and setting: to `Cc1nc(C)n(C2CCCN(C(=O)c3ccccc3C)C2)n1` (stereo not given) belongs 11.8%; to `CCCc1ncc(C(=O)N2CCOC(c3nc(C)n[nH]3)C2)s1` (stereo not given), -2.53%.
For the compound `Cc1ccsc1[C@@H]1CCN(C(=O)c2cc3ccccc3[nH]2)C[C@H]1O`, the Percent Effect was -2.56%.
